What was measured:
Assay in all cases: DAPPL (digital affinity profiling via proximity ligation, sequencing); 10 mM Tris-HCl pH 7.5, 50 mM NaCl, 1 mM DTT, 4% glycerol, room temperature, 30 min; GST-TFs on glutathione beads, 16-mer random dsDNA library, 0.1% formaldehyde crosslink after washing; high values mean tight binding
Conditions in all cases: protein: recombinant; tags: N-terminal GST; dsDNA, one strand shown
FLI1 = target: T1, FLI1 (Homo sapiens, UniProt Q01543 1-452)
T1 sequence: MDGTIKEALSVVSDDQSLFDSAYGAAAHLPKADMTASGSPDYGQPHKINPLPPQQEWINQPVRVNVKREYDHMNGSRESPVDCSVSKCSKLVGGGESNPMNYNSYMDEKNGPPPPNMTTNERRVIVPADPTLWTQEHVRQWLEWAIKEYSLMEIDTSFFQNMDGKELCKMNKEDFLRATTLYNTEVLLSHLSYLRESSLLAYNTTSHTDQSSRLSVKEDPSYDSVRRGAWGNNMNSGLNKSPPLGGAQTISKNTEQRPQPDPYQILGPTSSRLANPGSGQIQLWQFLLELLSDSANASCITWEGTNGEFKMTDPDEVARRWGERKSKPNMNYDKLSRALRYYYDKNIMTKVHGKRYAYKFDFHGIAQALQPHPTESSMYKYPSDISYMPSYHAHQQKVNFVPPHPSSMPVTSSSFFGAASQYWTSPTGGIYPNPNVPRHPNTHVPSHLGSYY
Outline: (§1)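 Human transcription factors were made in yeast as GST fusions, captured on glutathione beads and barcoded with DNA. With a tag-only sample included, the pool was incubated with 200 nmole of a random double-stranded 16-mer DNA library in Tris/NaCl/DTT/glycerol buffer at room temperature for 30 min, then crosslinked with 0.1% formaldehyde after washing, ligated by proximity, amplified and sequenced. For binding signal, each hexamer's read frequency for a factor is divided by its frequency for the tag-only sample.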

ELK1 = target: T2, ELK1 (Homo sapiens, UniProt P19419 1-428)
T2 sequence: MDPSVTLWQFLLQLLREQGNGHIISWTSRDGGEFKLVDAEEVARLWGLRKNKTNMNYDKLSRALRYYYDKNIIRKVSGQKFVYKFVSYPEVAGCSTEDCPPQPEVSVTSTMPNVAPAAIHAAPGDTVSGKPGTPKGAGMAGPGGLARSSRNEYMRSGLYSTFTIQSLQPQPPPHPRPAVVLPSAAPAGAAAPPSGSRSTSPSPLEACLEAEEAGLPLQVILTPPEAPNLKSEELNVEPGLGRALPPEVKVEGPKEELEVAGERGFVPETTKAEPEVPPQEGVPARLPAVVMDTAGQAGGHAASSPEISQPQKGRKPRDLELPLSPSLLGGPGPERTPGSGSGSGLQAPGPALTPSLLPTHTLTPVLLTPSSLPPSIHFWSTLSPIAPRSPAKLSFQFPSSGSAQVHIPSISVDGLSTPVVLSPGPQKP
Outline: as §1

GABPA = target: T3, GABPA (Homo sapiens, UniProt Q06546 1-454)
T3 sequence: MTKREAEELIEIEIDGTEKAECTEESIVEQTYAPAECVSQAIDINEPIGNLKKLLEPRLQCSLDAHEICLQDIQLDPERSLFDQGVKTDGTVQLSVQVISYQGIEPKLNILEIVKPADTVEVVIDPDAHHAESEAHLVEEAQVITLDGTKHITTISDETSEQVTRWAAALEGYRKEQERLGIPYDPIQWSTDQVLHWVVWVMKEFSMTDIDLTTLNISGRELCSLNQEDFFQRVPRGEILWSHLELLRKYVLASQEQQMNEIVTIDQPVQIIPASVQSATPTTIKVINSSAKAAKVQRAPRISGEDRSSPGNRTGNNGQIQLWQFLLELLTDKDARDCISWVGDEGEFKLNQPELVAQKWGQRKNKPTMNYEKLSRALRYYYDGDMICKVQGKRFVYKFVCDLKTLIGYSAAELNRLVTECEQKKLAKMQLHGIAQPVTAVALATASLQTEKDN
Outline: as §1

ERG = target: T4, ERG (Homo sapiens, UniProt P11308 1-479)
T4 sequence: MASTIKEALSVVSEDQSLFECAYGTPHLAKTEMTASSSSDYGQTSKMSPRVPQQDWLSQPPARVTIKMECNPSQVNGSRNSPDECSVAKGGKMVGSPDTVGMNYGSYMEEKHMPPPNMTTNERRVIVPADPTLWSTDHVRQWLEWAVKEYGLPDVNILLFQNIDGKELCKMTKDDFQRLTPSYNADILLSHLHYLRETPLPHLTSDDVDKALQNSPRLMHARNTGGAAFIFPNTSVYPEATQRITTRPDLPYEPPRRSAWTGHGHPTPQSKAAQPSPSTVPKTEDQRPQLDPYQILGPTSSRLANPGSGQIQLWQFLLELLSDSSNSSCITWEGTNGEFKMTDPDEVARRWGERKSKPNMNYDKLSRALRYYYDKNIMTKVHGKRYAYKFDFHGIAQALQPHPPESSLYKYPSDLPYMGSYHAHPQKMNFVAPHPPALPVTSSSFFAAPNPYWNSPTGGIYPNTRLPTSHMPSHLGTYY
Outline: as §1

ELF1 = ELF1 (Homo sapiens, UniProt P32519 1-619)
Outline: as §1

EHF = target: T5, EHF (Homo sapiens, UniProt Q9NZC4 1-300)
T5 sequence: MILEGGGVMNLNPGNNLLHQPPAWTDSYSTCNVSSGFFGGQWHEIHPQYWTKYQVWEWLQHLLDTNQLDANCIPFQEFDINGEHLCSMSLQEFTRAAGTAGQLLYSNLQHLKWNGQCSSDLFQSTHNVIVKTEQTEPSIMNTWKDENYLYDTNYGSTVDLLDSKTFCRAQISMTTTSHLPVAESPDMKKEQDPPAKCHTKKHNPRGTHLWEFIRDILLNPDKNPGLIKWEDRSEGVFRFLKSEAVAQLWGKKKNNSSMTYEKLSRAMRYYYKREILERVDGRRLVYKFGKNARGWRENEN
Outline: as §1

SPI1 = SPI1 (Homo sapiens, UniProt P17947 1-270)
Outline: as §1

SPIB = SPIB (Homo sapiens, UniProt Q01892 1-262)
Outline: as §1

ELK3 = target: T6, ELK3 (Homo sapiens, UniProt P41970 1-407)
T6 sequence: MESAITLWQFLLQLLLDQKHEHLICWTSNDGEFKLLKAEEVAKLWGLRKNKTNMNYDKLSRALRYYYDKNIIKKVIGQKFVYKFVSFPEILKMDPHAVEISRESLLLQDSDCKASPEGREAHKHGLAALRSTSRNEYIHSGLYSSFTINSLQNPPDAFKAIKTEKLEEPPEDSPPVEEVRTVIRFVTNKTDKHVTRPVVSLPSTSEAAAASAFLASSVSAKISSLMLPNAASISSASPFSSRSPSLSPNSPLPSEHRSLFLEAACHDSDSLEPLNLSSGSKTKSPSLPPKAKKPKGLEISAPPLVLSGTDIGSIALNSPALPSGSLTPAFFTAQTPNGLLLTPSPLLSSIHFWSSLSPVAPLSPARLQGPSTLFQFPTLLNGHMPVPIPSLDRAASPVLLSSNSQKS
Outline: as §1

FEV = target: T7, FEV (Homo sapiens, UniProt Q99581 1-238)
T7 sequence: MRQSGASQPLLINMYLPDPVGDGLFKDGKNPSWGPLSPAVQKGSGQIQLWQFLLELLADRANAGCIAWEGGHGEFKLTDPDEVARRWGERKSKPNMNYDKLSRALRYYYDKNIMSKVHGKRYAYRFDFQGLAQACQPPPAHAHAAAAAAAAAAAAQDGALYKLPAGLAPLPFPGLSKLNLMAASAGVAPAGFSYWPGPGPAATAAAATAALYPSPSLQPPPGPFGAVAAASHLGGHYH
Outline: as §1

ETV5 = ETV5 (Homo sapiens, UniProt P41161 1-510)
Outline: as §1

SPIC = target: T8, SPIC (Homo sapiens, UniProt Q8N5J4 1-248)
T8 sequence: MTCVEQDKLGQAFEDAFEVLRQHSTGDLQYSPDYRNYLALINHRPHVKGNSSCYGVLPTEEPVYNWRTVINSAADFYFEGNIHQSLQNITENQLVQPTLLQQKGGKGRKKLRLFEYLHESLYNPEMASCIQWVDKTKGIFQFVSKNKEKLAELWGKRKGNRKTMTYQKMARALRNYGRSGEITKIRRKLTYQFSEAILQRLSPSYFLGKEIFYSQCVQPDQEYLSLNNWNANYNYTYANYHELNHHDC
Outline: as §1

ELF4 = ELF4 (Homo sapiens, UniProt Q99607 1-663)
Outline: as §1

ELK4 = target: T9, ELK4 (Homo sapiens, UniProt P28324-2 1-405)
T9 sequence: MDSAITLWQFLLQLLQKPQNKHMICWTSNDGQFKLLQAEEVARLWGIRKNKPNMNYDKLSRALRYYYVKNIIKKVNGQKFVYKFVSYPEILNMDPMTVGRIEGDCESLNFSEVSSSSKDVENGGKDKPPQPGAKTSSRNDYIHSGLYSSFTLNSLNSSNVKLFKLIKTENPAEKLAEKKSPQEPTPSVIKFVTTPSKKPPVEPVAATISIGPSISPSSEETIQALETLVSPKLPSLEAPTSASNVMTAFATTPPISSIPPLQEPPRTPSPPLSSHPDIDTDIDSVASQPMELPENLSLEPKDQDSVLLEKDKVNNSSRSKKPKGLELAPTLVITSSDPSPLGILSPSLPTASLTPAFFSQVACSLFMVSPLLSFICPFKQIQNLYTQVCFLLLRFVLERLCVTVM
Outline: as §1

ETV2 = target: T10, ETV2 (Homo sapiens, UniProt O00321 1-342)
T10 sequence: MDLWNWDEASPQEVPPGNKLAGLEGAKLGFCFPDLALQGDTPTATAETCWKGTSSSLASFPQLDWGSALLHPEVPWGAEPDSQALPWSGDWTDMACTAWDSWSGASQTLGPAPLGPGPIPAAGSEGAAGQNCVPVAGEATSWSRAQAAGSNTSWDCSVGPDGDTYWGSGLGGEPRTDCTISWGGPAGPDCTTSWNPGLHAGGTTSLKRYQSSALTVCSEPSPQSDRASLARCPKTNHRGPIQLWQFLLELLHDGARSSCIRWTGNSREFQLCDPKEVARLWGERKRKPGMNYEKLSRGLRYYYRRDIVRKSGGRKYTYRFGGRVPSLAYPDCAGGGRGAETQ
Outline: as §1

ELF3 = target: T11, ELF3 (Homo sapiens, UniProt P78545 1-371)
T11 sequence: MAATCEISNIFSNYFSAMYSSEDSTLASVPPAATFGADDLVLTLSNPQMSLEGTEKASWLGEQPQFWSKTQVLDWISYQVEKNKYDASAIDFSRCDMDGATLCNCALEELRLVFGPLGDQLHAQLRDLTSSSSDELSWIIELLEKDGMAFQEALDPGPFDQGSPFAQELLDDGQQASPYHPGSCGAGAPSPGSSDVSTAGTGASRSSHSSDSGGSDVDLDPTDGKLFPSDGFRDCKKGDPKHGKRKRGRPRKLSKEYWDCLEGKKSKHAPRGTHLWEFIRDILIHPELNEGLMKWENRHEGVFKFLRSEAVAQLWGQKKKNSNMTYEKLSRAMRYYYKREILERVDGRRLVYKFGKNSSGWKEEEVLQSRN
Outline: as §1

CRX = CRX (Homo sapiens, UniProt O43186 1-299)
Outline: as §1

ETV1 = ETV1 (Homo sapiens, UniProt P50549 1-477)
Outline: as §1

ELF4, sequence (Q99607 whole entry): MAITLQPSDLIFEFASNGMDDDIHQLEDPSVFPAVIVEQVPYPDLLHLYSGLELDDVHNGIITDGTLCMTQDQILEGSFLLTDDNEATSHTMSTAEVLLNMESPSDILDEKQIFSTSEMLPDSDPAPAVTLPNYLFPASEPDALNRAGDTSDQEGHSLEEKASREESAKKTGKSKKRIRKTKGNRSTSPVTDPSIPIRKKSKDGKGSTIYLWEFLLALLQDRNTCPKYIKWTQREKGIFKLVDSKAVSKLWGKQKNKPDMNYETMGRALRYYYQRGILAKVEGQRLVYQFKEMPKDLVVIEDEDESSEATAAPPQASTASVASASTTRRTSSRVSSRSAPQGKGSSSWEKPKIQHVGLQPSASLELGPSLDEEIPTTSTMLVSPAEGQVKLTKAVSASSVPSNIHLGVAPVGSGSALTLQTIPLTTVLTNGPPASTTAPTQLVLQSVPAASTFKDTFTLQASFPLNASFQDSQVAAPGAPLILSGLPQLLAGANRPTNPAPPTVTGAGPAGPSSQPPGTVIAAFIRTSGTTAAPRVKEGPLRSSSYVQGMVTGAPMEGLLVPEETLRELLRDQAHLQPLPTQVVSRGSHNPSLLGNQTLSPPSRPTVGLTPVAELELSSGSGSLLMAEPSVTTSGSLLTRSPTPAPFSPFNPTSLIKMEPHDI
CRX, sequence (O43186 whole entry): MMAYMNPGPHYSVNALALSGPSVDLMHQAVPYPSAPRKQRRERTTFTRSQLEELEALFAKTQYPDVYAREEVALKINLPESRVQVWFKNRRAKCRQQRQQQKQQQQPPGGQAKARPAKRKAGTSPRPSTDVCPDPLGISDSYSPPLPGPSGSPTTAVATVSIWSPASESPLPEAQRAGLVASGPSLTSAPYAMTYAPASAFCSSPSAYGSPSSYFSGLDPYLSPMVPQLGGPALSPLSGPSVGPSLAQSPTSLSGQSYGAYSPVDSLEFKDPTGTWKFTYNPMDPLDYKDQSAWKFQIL
SPIB, sequence (Q01892 whole entry): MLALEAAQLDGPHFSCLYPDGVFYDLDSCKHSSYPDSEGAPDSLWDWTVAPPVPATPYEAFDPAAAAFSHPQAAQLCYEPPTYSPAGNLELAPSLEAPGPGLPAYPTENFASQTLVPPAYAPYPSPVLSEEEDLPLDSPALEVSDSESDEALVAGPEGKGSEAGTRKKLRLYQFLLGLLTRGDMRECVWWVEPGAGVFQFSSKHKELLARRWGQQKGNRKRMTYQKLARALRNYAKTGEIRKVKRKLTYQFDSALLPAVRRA
ETV1, sequence (P50549 whole entry): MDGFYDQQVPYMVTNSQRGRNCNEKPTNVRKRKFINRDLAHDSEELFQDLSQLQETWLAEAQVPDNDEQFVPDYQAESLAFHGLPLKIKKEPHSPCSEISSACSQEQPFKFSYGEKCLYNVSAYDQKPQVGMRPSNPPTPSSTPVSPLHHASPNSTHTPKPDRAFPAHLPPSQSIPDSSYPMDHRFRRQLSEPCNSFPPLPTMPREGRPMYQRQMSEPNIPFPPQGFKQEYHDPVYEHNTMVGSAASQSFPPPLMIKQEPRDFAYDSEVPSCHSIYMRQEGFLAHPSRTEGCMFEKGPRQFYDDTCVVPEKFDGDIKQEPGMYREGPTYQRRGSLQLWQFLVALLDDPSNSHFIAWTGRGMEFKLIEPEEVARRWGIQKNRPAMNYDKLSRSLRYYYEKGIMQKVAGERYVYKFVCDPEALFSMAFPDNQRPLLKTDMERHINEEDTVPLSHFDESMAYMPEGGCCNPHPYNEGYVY
ETV5, sequence (P41161 whole entry): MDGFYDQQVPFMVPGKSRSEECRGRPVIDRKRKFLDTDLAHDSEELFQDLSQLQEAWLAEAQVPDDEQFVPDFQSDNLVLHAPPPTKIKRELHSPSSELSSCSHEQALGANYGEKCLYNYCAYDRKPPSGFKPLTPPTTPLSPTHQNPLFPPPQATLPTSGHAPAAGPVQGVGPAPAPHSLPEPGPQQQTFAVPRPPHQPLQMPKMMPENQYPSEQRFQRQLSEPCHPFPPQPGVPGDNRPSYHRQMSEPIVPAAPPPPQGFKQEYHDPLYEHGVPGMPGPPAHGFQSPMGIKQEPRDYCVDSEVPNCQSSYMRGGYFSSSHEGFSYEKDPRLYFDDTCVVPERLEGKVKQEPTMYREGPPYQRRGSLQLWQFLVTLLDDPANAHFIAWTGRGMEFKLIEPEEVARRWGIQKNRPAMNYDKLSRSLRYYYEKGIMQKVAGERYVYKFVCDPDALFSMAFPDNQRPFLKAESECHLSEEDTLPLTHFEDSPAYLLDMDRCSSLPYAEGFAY
ELF1, sequence (P32519 whole entry): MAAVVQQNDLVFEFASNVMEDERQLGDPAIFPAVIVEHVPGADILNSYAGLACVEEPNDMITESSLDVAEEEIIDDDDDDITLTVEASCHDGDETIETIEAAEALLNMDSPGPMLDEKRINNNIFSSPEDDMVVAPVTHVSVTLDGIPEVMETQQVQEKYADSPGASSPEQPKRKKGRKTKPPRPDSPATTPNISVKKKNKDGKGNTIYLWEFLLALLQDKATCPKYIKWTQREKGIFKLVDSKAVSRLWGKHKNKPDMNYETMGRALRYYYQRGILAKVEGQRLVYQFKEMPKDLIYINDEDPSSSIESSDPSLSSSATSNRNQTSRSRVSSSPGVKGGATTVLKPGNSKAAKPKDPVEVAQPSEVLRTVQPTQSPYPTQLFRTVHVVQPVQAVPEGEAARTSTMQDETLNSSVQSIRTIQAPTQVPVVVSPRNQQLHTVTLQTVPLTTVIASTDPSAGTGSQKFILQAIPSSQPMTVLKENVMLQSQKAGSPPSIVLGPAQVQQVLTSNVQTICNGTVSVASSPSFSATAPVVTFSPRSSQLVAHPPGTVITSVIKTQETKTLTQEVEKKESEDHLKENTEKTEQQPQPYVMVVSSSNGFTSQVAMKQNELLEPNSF

Sequence	binding signal (FLI1)	binding signal (ELK1)	binding signal (GABPA)	binding signal (ERG)	binding signal (ELF1)	binding signal (EHF)	binding signal (SPI1)	binding signal (SPIB)	binding signal (ELK3)	binding signal (FEV)	binding signal (ETV5)	binding signal (SPIC)	binding signal (ELF4)	binding signal (ELK4)	binding signal (ETV2)	binding signal (ELF3)	binding signal (CRX)	binding signal (ETV1)
ACCCCG	1.24 fold enrichment (6-mer frequency, TF over GST control)	1.3 fold enrichment (6-mer frequency, TF over GST control)	1.29 fold enrichment (6-mer frequency, TF over GST control)	1.24 fold enrichment (6-mer frequency, TF over GST control)	1.31 fold enrichment (6-mer frequency, TF over GST control)	1.27 fold enrichment (6-mer frequency, TF over GST control)	1.14 fold enrichment (6-mer frequency, TF over GST control)	1.3 fold enrichment (6-mer frequency, TF over GST control)	1.21 fold enrichment (6-mer frequency, TF over GST control)	1.25 fold enrichment (6-mer frequency, TF over GST control)	1.27 fold enrichment (6-mer frequency, TF over GST control)	1.38 fold enrichment (6-mer frequency, TF over GST control)	1.33 fold enrichment (6-mer frequency, TF over GST control)	1.29 fold enrichment (6-mer frequency, TF over GST control)	1.21 fold enrichment (6-mer frequency, TF over GST control)	1.22 fold enrichment (6-mer frequency, TF over GST control)	1.02 fold enrichment (6-mer frequency, TF over GST control)	1.22 fold enrichment (6-mer frequency, TF over GST control)
TACCGC	1.16 fold enrichment (6-mer frequency, TF over GST control)	1.07 fold enrichment (6-mer frequency, TF over GST control)	1.02 fold enrichment (6-mer frequency, TF over GST control)	1.08 fold enrichment (6-mer frequency, TF over GST control)	1.02 fold enrichment (6-mer frequency, TF over GST control)	1.11 fold enrichment (6-mer frequency, TF over GST control)	1.19 fold enrichment (6-mer frequency, TF over GST control)	1.09 fold enrichment (6-mer frequency, TF over GST control)	1.13 fold enrichment (6-mer frequency, TF over GST control)	1.13 fold enrichment (6-mer frequency, TF over GST control)	1.06 fold enrichment (6-mer frequency, TF over GST control)	1.15 fold enrichment (6-mer frequency, TF over GST control)	1.1 fold enrichment (6-mer frequency, TF over GST control)	1.14 fold enrichment (6-mer frequency, TF over GST control)	1.16 fold enrichment (6-mer frequency, TF over GST control)	1.23 fold enrichment (6-mer frequency, TF over GST control)	1.03 fold enrichment (6-mer frequency, TF over GST control)	1.06 fold enrichment (6-mer frequency, TF over GST control)
